Data from ChEMBL document CHEMBL2218924, “A broad activity screen in support of a chemogenomic map for kinase signalling research and drug discovery” (Biochem J, 2013).

What was measured:
[1] = molecular target: Homeodomain-interacting protein kinase 3 (Homo sapiens) (UniProt Q9H422); settings: at 10 µM
[2] = molecular target: T1, Serine/threonine-protein kinase haspin (Homo sapiens) (UniProt Q8TF76); settings: at 1 µM
T1 sequence (whole entry): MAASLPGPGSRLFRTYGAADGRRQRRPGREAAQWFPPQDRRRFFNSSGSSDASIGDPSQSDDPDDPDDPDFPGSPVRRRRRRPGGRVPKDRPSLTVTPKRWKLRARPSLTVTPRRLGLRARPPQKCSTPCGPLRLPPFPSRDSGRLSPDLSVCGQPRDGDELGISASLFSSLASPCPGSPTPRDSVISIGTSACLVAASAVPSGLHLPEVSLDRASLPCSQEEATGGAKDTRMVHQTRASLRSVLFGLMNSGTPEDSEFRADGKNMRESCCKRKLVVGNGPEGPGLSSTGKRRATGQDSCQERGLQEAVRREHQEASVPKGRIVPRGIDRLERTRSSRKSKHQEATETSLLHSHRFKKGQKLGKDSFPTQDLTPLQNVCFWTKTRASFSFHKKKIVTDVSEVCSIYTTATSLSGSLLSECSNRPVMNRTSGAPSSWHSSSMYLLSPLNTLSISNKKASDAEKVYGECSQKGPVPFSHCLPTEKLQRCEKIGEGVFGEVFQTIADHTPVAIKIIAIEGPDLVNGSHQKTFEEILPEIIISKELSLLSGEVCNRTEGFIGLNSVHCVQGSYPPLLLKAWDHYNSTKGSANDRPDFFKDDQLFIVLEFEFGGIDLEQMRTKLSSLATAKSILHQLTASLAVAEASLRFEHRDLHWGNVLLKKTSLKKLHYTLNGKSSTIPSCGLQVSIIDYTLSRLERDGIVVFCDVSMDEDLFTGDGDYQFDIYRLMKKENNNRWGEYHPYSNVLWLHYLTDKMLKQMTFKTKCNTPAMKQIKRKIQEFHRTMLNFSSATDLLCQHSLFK

[3] = molecular target: T1, Serine/threonine-protein kinase haspin (Homo sapiens); settings: at 10 µM
[4] = molecular target: Tyrosine-protein kinase HCK (Homo sapiens) (UniProt P08631); settings: at 1 µM
Sequence of Tyrosine-protein kinase HCK (Homo sapiens) (P08631 2-526 limits assumed): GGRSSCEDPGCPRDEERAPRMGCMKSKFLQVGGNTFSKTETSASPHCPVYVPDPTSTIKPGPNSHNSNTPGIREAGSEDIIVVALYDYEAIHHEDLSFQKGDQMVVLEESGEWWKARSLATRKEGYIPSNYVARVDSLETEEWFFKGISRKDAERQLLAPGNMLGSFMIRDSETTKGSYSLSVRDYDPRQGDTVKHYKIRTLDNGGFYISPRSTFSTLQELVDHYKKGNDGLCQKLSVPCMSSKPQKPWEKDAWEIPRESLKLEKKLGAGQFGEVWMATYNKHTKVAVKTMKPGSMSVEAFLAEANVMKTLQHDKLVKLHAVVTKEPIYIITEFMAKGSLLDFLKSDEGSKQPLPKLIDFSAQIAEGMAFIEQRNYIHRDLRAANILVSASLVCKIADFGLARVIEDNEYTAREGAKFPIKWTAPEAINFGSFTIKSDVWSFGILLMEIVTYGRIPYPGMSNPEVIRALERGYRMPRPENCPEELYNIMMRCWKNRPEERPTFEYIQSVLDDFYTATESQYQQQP

[5] = molecular target: Tyrosine-protein kinase HCK (Homo sapiens) (UniProt P08631); settings: at 10 µM
[6] = molecular target: Tyrosine-protein kinase HCK (Homo sapiens) (UniProt P08631); settings: at 1 µM; remark: listed apart in the source
[7] = molecular target: Tyrosine-protein kinase HCK (Homo sapiens) (UniProt P08631); settings: at 10 µM; remark: listed apart in the source
[8] = molecular target: Insulin-like growth factor 1 receptor (Homo sapiens) (UniProt P08069); settings: at 1 µM
Sequence of Insulin-like growth factor 1 receptor (Homo sapiens) (P08069 31-736 limits assumed): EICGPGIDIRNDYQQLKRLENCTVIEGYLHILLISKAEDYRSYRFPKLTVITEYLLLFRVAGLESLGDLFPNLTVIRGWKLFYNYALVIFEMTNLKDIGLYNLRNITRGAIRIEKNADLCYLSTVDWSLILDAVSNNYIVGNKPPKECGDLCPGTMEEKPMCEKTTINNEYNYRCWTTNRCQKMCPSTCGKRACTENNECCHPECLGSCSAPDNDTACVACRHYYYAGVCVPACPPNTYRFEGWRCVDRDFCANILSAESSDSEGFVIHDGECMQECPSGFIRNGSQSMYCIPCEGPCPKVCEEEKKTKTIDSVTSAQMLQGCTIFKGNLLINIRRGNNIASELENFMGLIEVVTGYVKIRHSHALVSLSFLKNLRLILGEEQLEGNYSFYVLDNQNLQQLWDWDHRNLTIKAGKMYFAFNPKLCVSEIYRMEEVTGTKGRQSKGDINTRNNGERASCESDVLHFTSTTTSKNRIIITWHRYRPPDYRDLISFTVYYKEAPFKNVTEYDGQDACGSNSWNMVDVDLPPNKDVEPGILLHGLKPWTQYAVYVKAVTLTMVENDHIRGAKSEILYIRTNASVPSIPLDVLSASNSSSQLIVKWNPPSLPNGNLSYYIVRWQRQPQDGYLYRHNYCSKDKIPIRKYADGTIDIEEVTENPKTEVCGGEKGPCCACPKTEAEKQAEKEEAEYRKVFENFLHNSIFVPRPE
Sequence of Insulin-like growth factor 1 receptor (Homo sapiens) (P08069 741-1367 limits assumed): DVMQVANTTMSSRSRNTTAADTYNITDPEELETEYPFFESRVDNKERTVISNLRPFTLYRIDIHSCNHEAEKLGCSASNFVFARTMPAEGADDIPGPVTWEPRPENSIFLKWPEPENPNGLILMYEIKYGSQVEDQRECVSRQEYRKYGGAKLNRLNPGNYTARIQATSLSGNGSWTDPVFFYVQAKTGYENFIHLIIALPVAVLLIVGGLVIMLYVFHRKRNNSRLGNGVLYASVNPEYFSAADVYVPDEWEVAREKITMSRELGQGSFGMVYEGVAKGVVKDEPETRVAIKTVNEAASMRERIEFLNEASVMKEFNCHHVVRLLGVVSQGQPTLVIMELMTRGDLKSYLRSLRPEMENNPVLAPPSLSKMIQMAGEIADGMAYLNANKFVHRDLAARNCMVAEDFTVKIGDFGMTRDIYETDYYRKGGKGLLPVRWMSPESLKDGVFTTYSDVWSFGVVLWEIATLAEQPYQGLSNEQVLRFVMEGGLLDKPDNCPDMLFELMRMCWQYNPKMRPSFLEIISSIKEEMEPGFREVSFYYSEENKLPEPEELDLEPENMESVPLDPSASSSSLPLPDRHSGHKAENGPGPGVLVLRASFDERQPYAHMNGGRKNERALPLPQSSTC

[9] = molecular target: Insulin-like growth factor 1 receptor (Homo sapiens) (UniProt P08069); settings: at 10 µM
[10] = molecular target: T2, Protein kinase C zeta type (Homo sapiens) (UniProt Q05513); settings: at 10 µM
T2 sequence (whole entry): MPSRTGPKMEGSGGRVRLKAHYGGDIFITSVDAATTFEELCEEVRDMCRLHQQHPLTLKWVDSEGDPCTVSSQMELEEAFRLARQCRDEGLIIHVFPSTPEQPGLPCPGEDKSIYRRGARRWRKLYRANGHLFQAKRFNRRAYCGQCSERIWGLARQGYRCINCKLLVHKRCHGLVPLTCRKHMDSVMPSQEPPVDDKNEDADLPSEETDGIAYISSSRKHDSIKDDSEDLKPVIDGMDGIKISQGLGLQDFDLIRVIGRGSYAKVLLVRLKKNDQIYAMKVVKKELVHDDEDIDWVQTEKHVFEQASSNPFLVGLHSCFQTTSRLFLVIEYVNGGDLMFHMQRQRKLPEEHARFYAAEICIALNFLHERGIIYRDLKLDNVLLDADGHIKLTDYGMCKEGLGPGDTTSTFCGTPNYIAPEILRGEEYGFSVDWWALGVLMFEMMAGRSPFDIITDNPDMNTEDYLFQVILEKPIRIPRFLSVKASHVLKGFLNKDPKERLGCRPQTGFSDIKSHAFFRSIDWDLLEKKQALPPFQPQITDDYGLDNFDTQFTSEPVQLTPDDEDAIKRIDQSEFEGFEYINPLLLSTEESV

[11] = molecular target: Protein kinase C eta type (Homo sapiens) (UniProt P24723); settings: at 1 µM
Sequence of Protein kinase C eta type (Homo sapiens) (P24723 whole entry): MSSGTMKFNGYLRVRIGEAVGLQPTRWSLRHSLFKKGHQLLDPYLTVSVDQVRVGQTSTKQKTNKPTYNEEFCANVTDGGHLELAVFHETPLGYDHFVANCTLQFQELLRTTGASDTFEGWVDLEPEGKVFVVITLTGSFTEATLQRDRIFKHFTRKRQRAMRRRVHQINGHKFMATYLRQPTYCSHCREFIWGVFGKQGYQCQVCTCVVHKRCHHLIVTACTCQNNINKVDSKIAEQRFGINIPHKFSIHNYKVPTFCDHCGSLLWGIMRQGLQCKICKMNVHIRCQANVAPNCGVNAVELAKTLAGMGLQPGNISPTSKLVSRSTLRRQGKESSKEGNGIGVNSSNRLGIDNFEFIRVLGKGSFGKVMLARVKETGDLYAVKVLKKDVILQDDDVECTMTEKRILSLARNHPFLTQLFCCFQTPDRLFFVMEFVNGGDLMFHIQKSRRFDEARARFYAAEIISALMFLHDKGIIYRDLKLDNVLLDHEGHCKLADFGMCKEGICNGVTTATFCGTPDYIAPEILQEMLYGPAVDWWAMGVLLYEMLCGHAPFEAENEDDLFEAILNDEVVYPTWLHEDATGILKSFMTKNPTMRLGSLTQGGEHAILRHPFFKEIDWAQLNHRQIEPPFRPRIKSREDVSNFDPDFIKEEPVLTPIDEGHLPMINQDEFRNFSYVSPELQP

[12] = molecular target: Protein kinase C eta type (Homo sapiens) (UniProt P24723); settings: at 10 µM
[13] = molecular target: Protein kinase C theta type (Homo sapiens) (UniProt Q04759); settings: at 1 µM
Sequence of Protein kinase C theta type (Homo sapiens) (Q04759 whole entry, looked up): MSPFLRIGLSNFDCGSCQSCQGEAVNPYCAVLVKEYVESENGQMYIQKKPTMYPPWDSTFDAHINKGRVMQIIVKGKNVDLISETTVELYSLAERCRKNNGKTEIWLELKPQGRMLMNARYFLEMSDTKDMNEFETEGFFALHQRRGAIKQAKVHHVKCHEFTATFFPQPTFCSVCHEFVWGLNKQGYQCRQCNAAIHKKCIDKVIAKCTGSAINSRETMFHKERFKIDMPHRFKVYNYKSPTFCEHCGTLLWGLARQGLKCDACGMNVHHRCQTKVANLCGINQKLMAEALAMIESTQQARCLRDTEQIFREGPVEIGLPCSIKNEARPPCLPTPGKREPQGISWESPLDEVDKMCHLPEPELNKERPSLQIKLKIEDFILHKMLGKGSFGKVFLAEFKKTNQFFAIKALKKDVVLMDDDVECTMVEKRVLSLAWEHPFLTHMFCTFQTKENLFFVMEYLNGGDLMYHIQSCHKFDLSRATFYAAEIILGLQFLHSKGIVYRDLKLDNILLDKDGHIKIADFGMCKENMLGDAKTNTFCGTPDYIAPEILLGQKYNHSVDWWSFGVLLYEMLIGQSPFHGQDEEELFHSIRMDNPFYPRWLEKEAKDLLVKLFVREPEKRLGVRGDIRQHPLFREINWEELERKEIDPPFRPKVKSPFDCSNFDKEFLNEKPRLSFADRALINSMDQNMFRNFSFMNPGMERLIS

[14] = molecular target: Protein kinase C theta type (Homo sapiens) (UniProt Q04759); settings: at 10 µM
[15] = molecular target: T3, Protein kinase C iota type (Homo sapiens) (UniProt P41743); settings: at 1 µM
T3 sequence (whole entry): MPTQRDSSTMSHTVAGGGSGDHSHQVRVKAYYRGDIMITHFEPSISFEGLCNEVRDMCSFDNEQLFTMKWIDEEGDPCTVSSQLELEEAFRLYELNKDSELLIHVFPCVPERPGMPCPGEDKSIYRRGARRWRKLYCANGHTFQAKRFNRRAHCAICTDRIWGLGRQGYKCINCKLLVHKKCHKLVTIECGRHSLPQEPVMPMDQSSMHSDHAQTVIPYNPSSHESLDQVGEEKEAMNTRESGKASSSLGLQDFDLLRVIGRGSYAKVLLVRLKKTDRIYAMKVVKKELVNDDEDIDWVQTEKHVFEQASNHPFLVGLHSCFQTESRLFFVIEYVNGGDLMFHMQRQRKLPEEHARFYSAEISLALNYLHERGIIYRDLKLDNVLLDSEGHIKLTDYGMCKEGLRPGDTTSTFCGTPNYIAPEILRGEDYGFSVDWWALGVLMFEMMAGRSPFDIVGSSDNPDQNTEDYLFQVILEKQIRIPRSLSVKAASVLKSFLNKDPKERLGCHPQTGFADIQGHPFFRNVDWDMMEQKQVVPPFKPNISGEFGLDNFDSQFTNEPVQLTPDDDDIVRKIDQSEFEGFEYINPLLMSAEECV

[16] = molecular target: T3, Protein kinase C iota type (Homo sapiens); settings: at 10 µM
[17] = molecular target: T4, Serine/threonine-protein kinase D1 (Homo sapiens) (UniProt Q15139); settings: at 1 µM
T4 sequence (whole entry): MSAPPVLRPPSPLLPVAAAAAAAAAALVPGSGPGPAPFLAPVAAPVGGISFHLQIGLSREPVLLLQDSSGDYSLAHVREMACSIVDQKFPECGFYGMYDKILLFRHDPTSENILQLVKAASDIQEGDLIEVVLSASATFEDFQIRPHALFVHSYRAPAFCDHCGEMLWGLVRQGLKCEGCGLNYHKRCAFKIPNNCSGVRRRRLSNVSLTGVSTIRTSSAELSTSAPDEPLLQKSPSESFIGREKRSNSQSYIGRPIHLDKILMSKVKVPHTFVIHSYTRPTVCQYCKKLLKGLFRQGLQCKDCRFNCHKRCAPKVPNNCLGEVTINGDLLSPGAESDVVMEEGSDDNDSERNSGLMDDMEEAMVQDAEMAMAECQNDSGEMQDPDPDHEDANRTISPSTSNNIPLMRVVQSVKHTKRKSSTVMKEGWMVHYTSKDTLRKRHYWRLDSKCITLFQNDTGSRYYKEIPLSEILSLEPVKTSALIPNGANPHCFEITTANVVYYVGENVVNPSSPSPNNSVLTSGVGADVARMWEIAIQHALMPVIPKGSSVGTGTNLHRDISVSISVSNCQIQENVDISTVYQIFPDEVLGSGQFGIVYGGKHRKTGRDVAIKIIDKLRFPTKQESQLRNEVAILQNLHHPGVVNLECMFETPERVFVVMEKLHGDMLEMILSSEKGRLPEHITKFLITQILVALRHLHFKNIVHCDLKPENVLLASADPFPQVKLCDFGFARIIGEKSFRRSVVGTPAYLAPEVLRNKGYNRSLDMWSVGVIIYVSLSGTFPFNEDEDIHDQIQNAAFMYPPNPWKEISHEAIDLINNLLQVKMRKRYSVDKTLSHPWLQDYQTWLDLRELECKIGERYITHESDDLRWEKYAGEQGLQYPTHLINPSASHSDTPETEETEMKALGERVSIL

[18] = molecular target: T4, Serine/threonine-protein kinase D1 (Homo sapiens); settings: at 10 µM
[19] = molecular target: T5, Serine/threonine-protein kinase D2 (Homo sapiens) (UniProt Q9BZL6); settings: at 1 µM
T5 sequence (whole entry): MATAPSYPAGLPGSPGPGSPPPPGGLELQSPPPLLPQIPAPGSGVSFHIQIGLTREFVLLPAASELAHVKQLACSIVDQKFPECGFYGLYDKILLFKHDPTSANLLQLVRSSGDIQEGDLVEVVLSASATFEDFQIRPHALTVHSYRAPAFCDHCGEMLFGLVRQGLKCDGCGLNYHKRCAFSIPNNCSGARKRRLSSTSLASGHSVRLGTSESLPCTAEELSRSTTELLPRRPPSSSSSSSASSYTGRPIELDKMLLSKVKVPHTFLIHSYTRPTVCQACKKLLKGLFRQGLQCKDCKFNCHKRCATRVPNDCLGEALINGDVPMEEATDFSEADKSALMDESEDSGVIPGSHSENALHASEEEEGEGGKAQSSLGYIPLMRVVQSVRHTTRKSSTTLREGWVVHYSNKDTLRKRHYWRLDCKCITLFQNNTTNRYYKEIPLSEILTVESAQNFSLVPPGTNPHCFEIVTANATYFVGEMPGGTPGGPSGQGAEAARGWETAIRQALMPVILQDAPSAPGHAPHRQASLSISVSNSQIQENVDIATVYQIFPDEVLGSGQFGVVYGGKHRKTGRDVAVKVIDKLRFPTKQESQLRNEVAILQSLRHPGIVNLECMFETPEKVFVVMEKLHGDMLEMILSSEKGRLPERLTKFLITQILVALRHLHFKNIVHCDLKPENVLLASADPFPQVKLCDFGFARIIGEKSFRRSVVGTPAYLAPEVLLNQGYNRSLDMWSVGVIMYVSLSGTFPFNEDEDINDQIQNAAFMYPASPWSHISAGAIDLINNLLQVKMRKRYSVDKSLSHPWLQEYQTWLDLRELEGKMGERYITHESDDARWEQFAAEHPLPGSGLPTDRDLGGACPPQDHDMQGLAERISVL

[20] = molecular target: T5, Serine/threonine-protein kinase D2 (Homo sapiens); settings: at 10 µM

Sequence of Homeodomain-interacting protein kinase 3 (Homo sapiens) (Q9H422 whole entry, looked up): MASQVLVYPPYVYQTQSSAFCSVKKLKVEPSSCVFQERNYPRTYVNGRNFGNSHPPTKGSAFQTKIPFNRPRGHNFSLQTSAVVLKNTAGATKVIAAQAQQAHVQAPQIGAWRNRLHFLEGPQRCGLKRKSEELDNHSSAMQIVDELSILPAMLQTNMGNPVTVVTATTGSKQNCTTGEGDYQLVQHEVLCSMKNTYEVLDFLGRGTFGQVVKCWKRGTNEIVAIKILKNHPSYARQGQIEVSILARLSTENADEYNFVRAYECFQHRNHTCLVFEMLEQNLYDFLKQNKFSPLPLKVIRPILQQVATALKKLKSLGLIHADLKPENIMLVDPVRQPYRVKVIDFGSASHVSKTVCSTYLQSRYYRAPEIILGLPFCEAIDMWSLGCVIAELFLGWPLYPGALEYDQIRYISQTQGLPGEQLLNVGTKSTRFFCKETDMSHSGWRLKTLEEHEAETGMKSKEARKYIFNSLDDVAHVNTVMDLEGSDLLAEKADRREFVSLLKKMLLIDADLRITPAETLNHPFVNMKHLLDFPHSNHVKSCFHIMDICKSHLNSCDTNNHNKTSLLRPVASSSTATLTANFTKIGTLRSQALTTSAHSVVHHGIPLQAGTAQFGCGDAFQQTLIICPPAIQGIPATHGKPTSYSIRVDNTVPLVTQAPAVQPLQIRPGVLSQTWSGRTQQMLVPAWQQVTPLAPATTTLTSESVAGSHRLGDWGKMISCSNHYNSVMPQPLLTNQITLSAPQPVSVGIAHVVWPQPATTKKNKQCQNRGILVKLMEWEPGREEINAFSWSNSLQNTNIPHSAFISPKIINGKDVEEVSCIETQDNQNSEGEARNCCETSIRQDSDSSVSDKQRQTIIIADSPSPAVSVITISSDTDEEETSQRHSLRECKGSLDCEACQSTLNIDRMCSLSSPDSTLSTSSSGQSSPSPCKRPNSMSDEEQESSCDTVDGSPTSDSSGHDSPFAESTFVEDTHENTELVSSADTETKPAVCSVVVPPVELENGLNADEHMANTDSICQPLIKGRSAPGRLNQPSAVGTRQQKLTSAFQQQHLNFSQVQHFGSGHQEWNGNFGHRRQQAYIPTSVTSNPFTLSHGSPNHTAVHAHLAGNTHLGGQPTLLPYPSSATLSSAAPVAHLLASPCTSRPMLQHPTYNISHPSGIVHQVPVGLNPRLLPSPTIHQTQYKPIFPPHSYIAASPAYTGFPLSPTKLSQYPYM

SMILES | residual activity [1] [%] | residual activity [2] [%] | residual activity [3] [%] | residual activity [4] [%] | residual activity [5] [%] | residual activity [6] [%] | residual activity [7] [%] | residual activity [8] [%] | residual activity [9] [%] | residual activity [10] [%] | residual activity [11] [%] | residual activity [12] [%] | residual activity [13] [%] | residual activity [14] [%] | residual activity [15] | residual activity [16] [%] | residual activity [17] [%] | residual activity [18] [%] | residual activity [19] [%] | residual activity [20] [%]
O=C(Nc1cccc(Nc2nccc(Nc3cccc(C(F)(F)F)c3)n2)c1)C1CC1 | 103 | 71 | 32 | 42 | 7 | 78 | 78 | 51 | 6 | 116 | 107 | 84 | 102 | 82 | 84% (inactive) | 77 | 101 | 125 | 99 | 96
c1ccc(-c2n[nH]cc2-c2ccnc3ccccc23)nc1 | 98 | 71 | 49 | 86 | 72 | 100 | 69 | 131 | 133 | 123 | 92 | 77 | 97 | 86 | 81% (inactive) | 91 | 65 | 22 | 101 | 66
Cn1cnc2cc3c(Nc4cccc(Br)c4)ncnc3cc21 | 95 | 108 | 59 | 52 | 21 | 51 | 25 | 145 | 103 | 101 | 93 | 91 | 99 | 100 | 103% (inactive) | 76 | 94 | 82 | 97 | 116
CCC(=O)Nc1ccc2ncnc(Nc3cccc(Br)c3)c2c1 | 99 | 109 | 62 | 82 | 45 | 86 | 66 | 132 | 116 | 119 | 85 | 82 | 96 | 95 | 100% (inactive) | 101 | 85 | 82 | 105 | 112
COc1ccc(CNc2nc(N(CCO)CCO)nc3c2ncn3C(C)C)cc1 | 98 | 104 | 101 | 62 | 56 | 102 | 91 | 90 | 129 | 95 | 83 | 83 | 4 | 5 | 112% (inactive) | 108 | 91 | 71 | 101 | 93
O=C1Nc2cc(Br)ccc2/C1=C1/Nc2ccccc2/C1=N\O | 88 | 68 | 49 | 6 | 1 | 1 | 2 | 112 | 127 | 99 | 76 | 74 | 87 | 75 | 110% (inactive) | 112 | 90 | 100 | 101 | 95
